Shown are actives, neighbours in structure and some others; about 3.4% of the full set was active somewhere.
PLCg1 inh: PLC-gamma1 (human) inhibition, primary screen. P19174. purified PLC-gamma1, fluorogenic substrate, fluorescence. AID 720700. hit rate 0.84% among 370,000. inhibition, % at 12.2 µM; in the data active = inhibition above about 9.5%
ADAM10 inh: ADAM10 inhibition, QFRET primary screen; AID 720582; inhibition, % at 7 µM; O14672; recombinant ADAM10, EDANS/DABCYL FRET peptide cleavage, 3 h; hit rate 0.62% among 370,000;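 active = inhibition above a per-campaign cutoff equal to the mean of compounds falling between control-based bounds plus 3 SD, cut at about 20% in these data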
HGIII-sPLA2 inh: Inhibits HGIII-sPLA2 liposome hydrolysis, primary screen. inhibition, % at 12.2 µM. AID 743126. QFRET BODIPY PC-A2 liposome hydrolysis, fluorescence. hit rate 0.56% among 370,000;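 active = inhibition above mean plus 3 SD of compounds lying within the high and low control bounds, cut at about 19% in these data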
ADAM17 inh: inhibitors of human ADAM17 | P78536 | recombinant ADAM17, EDANS/DABCYL FRET peptide cleavage | inhibition, % at 6.95 µM | hit rate 0.83% among 370,000 | AID 720648;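 active = inhibition above the mean of compounds lying between control limits plus 3 SD, set per campaign, cut at about 8.5% in these data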
PLCb3 inh: blocks human PLC-beta3 enzyme activity; Purified PLC-beta3, fluorogenic substrate, fluorescence; inhibition, % at 12.2 µM; hit rate 0.18% among 370,000; AID 720704; in the data active = inhibition above about 11%
KLK7 zymogen act: activators of human kallikrein-7 zymogen. P49862. purified proKLK7, EDANS-DABCYL substrate fluorescence; 100% is mature enzyme control, 0% vehicle. activation, % at 7 µM. hit rate 0.9% among 370,000;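 active = activation above the mean of all tested compounds plus 3 SD, computed per campaign excluding outliers beyond control limits, cut at about 13% in these data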
ADAM10 confirm: human ADAM10 inhibition, confirmation | shares compounds with ADAM10 inh | ADAM10 QFRET peptide cleavage, EDANS fluorescence | inhibition, % at 6.95 µM | hit rate 1% among 2,100 | AID 743208;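 active = inhibition above about 20% chosen separately for each screening run, limit read from the data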
ADAM17 counter: counter-screen for ADAM10 exosite inhibitors: inhibitors of human ADAM17 | AID 743214 | ADAM17 QFRET peptide cleavage, EDANS fluorescence | inhibition, % at 6.95 µM | hit rate 0.5% among 2,100 | shares compounds with ADAM10 inh;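 active = mean triplicate inhibition above the solvent-only control wells' mean plus 3 SD, cut at about 12% in these data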
Numbers stand for hits.

How did CC1CCCCC1NC(=O)C1CC(=O)N(Cc2ccccc2)C1 (configuration not stated) do in these assays?
PLCg1 inh: inactive; ADAM10 inh: 53.7; HGIII-sPLA2 inh: inactive; ADAM17 inh: inactive; PLCb3 inh: inactive; KLK7 zymogen act: inactive; ADAM10 confirm: inactive; ADAM17 counter: inactive

Results for CCOC(=O)[C@]12CCCCC/C=C\1N(CCc1ccc(Cl)cc1)C(=O)[C@H]2CC(=O)NCc1ccc(OC)c(OC)c1 ?
PLCg1 inh: inactive; ADAM10 inh: inactive; HGIII-sPLA2 inh: inactive; ADAM17 inh: inactive; PLCb3 inh: inactive; KLK7 zymogen act: inactive

How did COc1ccc(OC)c(NC(=O)C(C)SCc2nc3sc(C)c(C)c3c(=O)[nH]2)c1 (configuration not stated) do in these assays?
PLCg1 inh: inactive; ADAM10 inh: inactive; HGIII-sPLA2 inh: inactive; ADAM17 inh: inactive; PLCb3 inh: inactive; KLK7 zymogen act: inactive

What do the screens show for `Cn1c(=O)c(=O)n(C)c2cc(S(=O)(=O)N3CCN(c4ccccc4Cl)CC3)ccc21`?
PLCg1 inh: inactive; ADAM10 inh: inactive; HGIII-sPLA2 inh: inactive; ADAM17 inh: inactive; PLCb3 inh: inactive; KLK7 zymogen act: inactive

How did Nc1ccc(S(=O)(=O)Nc2nccs2)cc1N=Nc1ccccc1[N+](=O)[O-] do in these assays?
PLCg1 inh: inactive; ADAM10 inh: 22; HGIII-sPLA2 inh: inactive; ADAM17 inh: inactive; PLCb3 inh: inactive; KLK7 zymogen act: inactive; ADAM10 confirm: inactive; ADAM17 counter: inactive

How did COc1ccc(S[C@]2(C(=O)N3CCOCC3)CC(=O)N(C(=O)CCc3ccccc3)[C@@H]2c2ccc(OC)cc2)cc1 do in these assays?
PLCg1 inh: inactive; ADAM10 inh: inactive; HGIII-sPLA2 inh: inactive; ADAM17 inh: inactive; PLCb3 inh: inactive; KLK7 zymogen act: inactive

Results for COC(=O)[C@H](C(C)C)N1CCc2nnn(CC3CCCCC3)c2-c2ccccc2S1(=O)=O ?
PLCg1 inh: inactive; ADAM10 inh: inactive; HGIII-sPLA2 inh: inactive; ADAM17 inh: inactive; PLCb3 inh: inactive; KLK7 zymogen act: inactive

How did CCCS(=O)(=O)N1CCCC(C(=O)NC2CCCCC2)C1 (configuration not stated) do in these assays?
PLCg1 inh: inactive; ADAM10 inh: inactive; HGIII-sPLA2 inh: inactive; ADAM17 inh: inactive; PLCb3 inh: inactive; KLK7 zymogen act: inactive

What do the screens show for `CC(Nc1nc(-c2ccc(F)cc2)cs1)c1nc2cc(Cl)c(N3CCCCC3)cc2n1CCCO` (configuration not stated)?
PLCg1 inh: inactive; ADAM10 inh: 42; HGIII-sPLA2 inh: inactive; ADAM17 inh: inactive; PLCb3 inh: inactive; KLK7 zymogen act: inactive; ADAM10 confirm: inactive; ADAM17 counter: inactive

Results for Cc1cc(C)cc(-n2c(SCC(=O)Nc3cccc(S(=O)(=O)NC4=NCCCCC4)c3)nc3ccccc3c2=O)c1 ?
PLCg1 inh: inactive; ADAM10 inh: 25.6; HGIII-sPLA2 inh: inactive; ADAM17 inh: inactive; PLCb3 inh: inactive; KLK7 zymogen act: inactive; ADAM10 confirm: inactive; ADAM17 counter: inactive

What do the screens show for `CNc1nc(-c2ccccn2)nnc1-c1ccccc1`?
PLCg1 inh: inactive; ADAM10 inh: inactive; HGIII-sPLA2 inh: inactive; ADAM17 inh: inactive; PLCb3 inh: inactive; KLK7 zymogen act: inactive

Results for Cc1cc(OCc2cc(C(=O)N(C)Cc3nonc3C)no2)cc(C)c1Cl ?
PLCg1 inh: inactive; ADAM10 inh: 28; HGIII-sPLA2 inh: inactive; ADAM17 inh: inactive; PLCb3 inh: inactive; KLK7 zymogen act: inactive; ADAM10 confirm: inactive; ADAM17 counter: inactive

What do the screens show for `COc1ccc(OCC(=O)NNC(=O)c2ccc3c(=O)n4c(nc3c2)CCC4)cc1`?
PLCg1 inh: inactive; ADAM10 inh: 71; HGIII-sPLA2 inh: inactive; ADAM17 inh: inactive; PLCb3 inh: inactive; KLK7 zymogen act: inactive; ADAM10 confirm: inactive; ADAM17 counter: inactive

Results for CCOC(=O)c1ccc(NC(=S)N2CCN(S(C)(=O)=O)CC2)cc1 ?
PLCg1 inh: inactive; ADAM10 inh: inactive; HGIII-sPLA2 inh: inactive; ADAM17 inh: inactive; PLCb3 inh: inactive; KLK7 zymogen act: inactive

Results for CC(C)Oc1ccc(Cl)cc1Nc1nc(NCCO)nc(N2CCCC2)n1 ?
PLCg1 inh: inactive; ADAM10 inh: 21.4; HGIII-sPLA2 inh: inactive; ADAM17 inh: inactive; PLCb3 inh: inactive; KLK7 zymogen act: inactive; ADAM10 confirm: inactive; ADAM17 counter: inactive

How did CC(O)c1nc2ccccc2n1Cc1ccccc1 (configuration not stated) do in these assays?
PLCg1 inh: inactive; ADAM10 inh: inactive; HGIII-sPLA2 inh: inactive; ADAM17 inh: inactive; PLCb3 inh: inactive; KLK7 zymogen act: inactive

How did COc1cccc(CNC(=O)C2C3C=CC4(CN(Cc5ccccc5)C(=O)C24)O3)c1OC (configuration not stated) do in these assays?
PLCg1 inh: inactive; ADAM10 inh: inactive; HGIII-sPLA2 inh: inactive; ADAM17 inh: inactive; PLCb3 inh: inactive; KLK7 zymogen act: inactive

How did CCOc1ccc(NC(=S)Nc2cc(-c3ccccc3)[nH]n2)cc1 do in these assays?
PLCg1 inh: inactive; ADAM10 inh: 23; HGIII-sPLA2 inh: inactive; ADAM17 inh: inactive; PLCb3 inh: inactive; KLK7 zymogen act: inactive; ADAM10 confirm: inactive; ADAM17 counter: inactive

Results for C[C@H]1CCC[C@@]2(O[C@@H](CCO)C[C@H](O)[C@H]2O)O1 ?
PLCg1 inh: inactive; ADAM10 inh: 83; HGIII-sPLA2 inh: inactive; ADAM17 inh: inactive; PLCb3 inh: inactive; KLK7 zymogen act: inactive; ADAM10 confirm: inactive; ADAM17 counter: inactive

How did CC(C)NC(=O)c1c(CSc2ccc(Cl)cc2)noc1C(=O)NCc1ccccc1 do in these assays?
PLCg1 inh: inactive; ADAM10 inh: 22; HGIII-sPLA2 inh: inactive; ADAM17 inh: inactive; PLCb3 inh: inactive; KLK7 zymogen act: inactive; ADAM10 confirm: inactive; ADAM17 counter: inactive

What do the screens show for `COc1ccccc1C(=O)NC1CCCCN(Cc2ccc(OC(F)(F)F)cc2)C1=O` (configuration not stated)?
PLCg1 inh: inactive; ADAM10 inh: inactive; HGIII-sPLA2 inh: inactive; ADAM17 inh: inactive; PLCb3 inh: inactive; KLK7 zymogen act: inactive

Results for C[C@H]1C2CC(OC(=O)NCc3ccc(Cl)cc3)C(C2)[C@H]2CCCCN21 (some centres not stated) ?
PLCg1 inh: inactive; ADAM10 inh: inactive; HGIII-sPLA2 inh: inactive; ADAM17 inh: inactive; PLCb3 inh: inactive; KLK7 zymogen act: inactive

How did CC(C)(C)c1ccc(C(=O)Nc2cc(Cl)c(Cl)cc2C(=O)O)cc1 do in these assays?
PLCg1 inh: inactive; ADAM10 inh: 20.2; HGIII-sPLA2 inh: inactive; ADAM17 inh: inactive; PLCb3 inh: inactive; ADAM10 confirm: inactive; ADAM17 counter: inactive

What do the screens show for `O=C(COc1ccc(Cl)cc1)NNC(=O)c1ccc2c(=O)n3c(nc2c1)CCC3`?
PLCg1 inh: inactive; ADAM10 inh: 81; HGIII-sPLA2 inh: inactive; ADAM17 inh: inactive; PLCb3 inh: inactive; KLK7 zymogen act: inactive; ADAM10 confirm: inactive; ADAM17 counter: inactive

What do the screens show for `CC1(C)CC(=O)C2=C(C1)N(CCN1CCOCC1)C1=C(C(=O)CC(C)(C)C1)C2c1ccc(Cl)c([N+](=O)[O-])c1`?
PLCg1 inh: inactive; ADAM10 inh: inactive; HGIII-sPLA2 inh: inactive; ADAM17 inh: inactive; PLCb3 inh: inactive; KLK7 zymogen act: inactive

Assay outcomes: PubChem BioAssay, The Scripps Research Institute Molecular Screening Center
